Screening data as filed in PubChem.
A selection: hits, their analogues and other compounds. The true share with any hit is near 1.5%.
B2AR ag: human beta-2 adrenergic receptor agonism by FAP. P07550. Am2.2-beta2AR cells, FAP receptor internalization, flow cytometry. response, % (no concentration beside the values). 340,000 tested, 0.43% active. AID 504454;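 active = response above a set limit, near 3 SD of response in nonfluorescent compounds, cut at about 42% in these data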
TLR9-MyD88 block: inhibitors of human TLR9-MyD88 binding. 340,000 tested, 0.21% active. AID 504734. CHO BLA complementation TLR9-MyD88, CCF4 FRET ratio. inhibition, % at 4.98 µM. Q9NR96+Q99836;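 active = inhibition above the mean over all tested compounds plus 3 SD, cut at about 21% in these data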;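 note: 0% = DMSO only wells and 100% = clavulanate BLA inhibitor control wells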
NTR1 agonist: activates human neurotensin receptor 1; NTR1-U2OS beta-arrestin-GFP spot imaging, agonist mode; activation, % at 20 µM; 330,000 tested, 0.17% active; AID 493036;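 active = activation at or above 40% of the spot to cytoplasm intensity ratio, with at least 20 cells analyzed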;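 note: 0% = DMSO without peptide and 100% = 100 nM NTR1 peptide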
TLR4 MyD88 comp: blocks binding of human TLR4 to MyD88 | O00206+Q99836 | HeLa CL3-4 TLR4/MyD88 BLA complementation, FRET ratio | 200,000 tested, 0.18% active | AID 861 | inhibition, % at 8.4 µM; in the data active = inhibition above about 25%;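 note: 0% = vehicle and 100% = reference inhibitor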
Target sequence (O00206 whole entry, looked up): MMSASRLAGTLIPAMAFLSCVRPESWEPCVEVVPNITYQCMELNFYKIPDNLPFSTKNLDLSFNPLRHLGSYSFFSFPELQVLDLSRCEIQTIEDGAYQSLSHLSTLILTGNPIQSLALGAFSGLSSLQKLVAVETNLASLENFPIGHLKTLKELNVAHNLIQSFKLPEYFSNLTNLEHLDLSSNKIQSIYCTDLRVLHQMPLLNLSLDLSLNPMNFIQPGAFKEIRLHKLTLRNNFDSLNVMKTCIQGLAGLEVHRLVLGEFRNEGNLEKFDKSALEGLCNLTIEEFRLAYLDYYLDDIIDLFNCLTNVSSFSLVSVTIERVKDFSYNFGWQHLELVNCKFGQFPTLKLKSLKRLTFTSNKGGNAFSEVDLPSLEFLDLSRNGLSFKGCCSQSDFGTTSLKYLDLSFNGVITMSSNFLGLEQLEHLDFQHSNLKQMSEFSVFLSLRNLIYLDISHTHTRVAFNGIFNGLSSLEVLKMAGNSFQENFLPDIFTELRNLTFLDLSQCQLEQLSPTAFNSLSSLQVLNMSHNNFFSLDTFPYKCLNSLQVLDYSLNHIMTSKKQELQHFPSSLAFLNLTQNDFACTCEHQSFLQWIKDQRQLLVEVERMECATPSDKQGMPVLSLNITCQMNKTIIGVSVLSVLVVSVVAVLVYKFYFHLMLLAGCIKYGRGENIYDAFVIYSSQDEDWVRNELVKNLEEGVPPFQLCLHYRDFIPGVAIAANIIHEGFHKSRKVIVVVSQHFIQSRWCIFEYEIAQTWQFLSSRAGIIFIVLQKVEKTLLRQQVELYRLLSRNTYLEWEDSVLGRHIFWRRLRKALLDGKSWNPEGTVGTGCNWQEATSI
Target sequence (Q99836 whole entry, looked up): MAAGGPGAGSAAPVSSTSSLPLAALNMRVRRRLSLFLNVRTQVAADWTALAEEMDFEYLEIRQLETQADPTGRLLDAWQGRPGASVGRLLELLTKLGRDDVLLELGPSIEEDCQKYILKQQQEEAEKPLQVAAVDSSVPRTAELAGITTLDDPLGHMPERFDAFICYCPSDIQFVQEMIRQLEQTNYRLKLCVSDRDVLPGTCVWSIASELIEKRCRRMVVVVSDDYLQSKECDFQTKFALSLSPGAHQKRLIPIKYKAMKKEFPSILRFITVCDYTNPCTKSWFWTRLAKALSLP
ABHD5 PLIN5 PPI: ABHD5-PLIN5 protein interaction inhibition. Split G. princeps luciferase complementation, luminescence, 4 h. AID 602281. 360,000 tested, 0.78% active. inhibition, % at 4 µM;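 active = inhibition above the mean inhibition across every tested compound plus 3 SD, cut at about 22% in these data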;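 note: 0% = DMSO only wells and the 100% control is not disclosed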
NOD2-RIPK2 inh: blocks binding of human NOD2 to RIPK2. CHO BLA complementation NOD2-RIPK2, CCF4 ratio. O43353. 360,000 tested, 0.38% active. inhibition, % at 4.98 µM; in the data active = inhibition above about 21%;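 note: 0% = vehicle only and 100% = reference blocker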
ABHD5-PLIN5 conf: confirmation of human ABHD5-PLIN5 interaction inhibitors | 2,200 tested, 67% active | AID 651612 | inhibition, % at 4 µM | shares compounds with ABHD5 PLIN5 PPI | biochemical ABHD5-PLIN5 interaction, luminescence; in the data active = inhibition above about 23%;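 note: 0% = DMSO vehicle wells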
HNF4 counter: active in HNF4 split-luciferase counter-screen for ABHD5-PLIN5 inhibitors; shares compounds with ABHD5 PLIN5 PPI; HNF4 dimerization, luminescence, biochemical; inhibition, % at 4 µM; 2,200 tested, 77% active; AID 651674;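 active = mean inhibition across replicate wells exceeding the computed hit threshold, cut at about 13% in these data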;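 note: light from luciferase halves that rejoin when HNF4 fusion proteins dimerize; 0% = DMSO only wells and the 100% control is not given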
* = called active by the depositor; . = no result given; ! = not confirmed by another sample.

SMILES	B2AR ag	TLR9-MyD88 block	NTR1 agonist	TLR4 MyD88 comp	ABHD5 PLIN5 PPI	NOD2-RIPK2 inh	ABHD5-PLIN5 conf	HNF4 counter
COC(=O)c1ccc(CC(C(=O)c2ccccc2)N(C)C)cc1 (configuration not stated)	-49.9	4.2	1.2	.	2.5	6.4	.	.
C=CCN1C(=O)NC(=O)/C(=C\c2ccc(-c3ccccc3[N+](=O)[O-])o2)C1=O	5.5	17.4	14.7	0.5	39.7*	-22.3	84.5*	82.0*
N#Cc1ncc(N=Cc2ccc(N(CCCl)CCCl)cc2)s1	10.2	0.2	.	.	-7.9	-5.1	.	.
CCN(CC)S(=O)(=O)c1ccc(NN=C(C#N)C#N)cc1	22.2	6.4	1.2	0.6	25.8*	-23.2	44.3*	34.8*
Cc1cc(C)n(-c2ccc(NN=C(C#N)C#N)cc2)n1	16.8	-5.8	7.2	.	43.8*	-5.9	49.0*	42.6*
Nc1c(C(=O)NCc2ccco2)c2nc3ccccc3nc2n1Cc1ccccc1	8.1	-15.8	1.5	-8.1	24.6*	-13.8	34.8*	36.3*
O=c1cccc2n1C[C@H]1C[C@@H]2CN2CCCC[C@@H]12	4.6	7.2	0.3	.	3.0	1.3	.	.
ClC(Cl)=C(c1ccc(Cl)cc1)c1ccc(Cl)cc1	-1.9	0.4	0.8	.	-3.1	-10.7	.	.
O=C1CC(c2cccnc2)=NN1c1ccc(Cl)cc1Cl	3.3	-5.3	-1.0	0.7	23.5*	7.9	0.0	-0.1
Cc1ccc(OC(=O)N(C)C[C@@H]2OCc3cnnn3CCCC(=O)N([C@@H](C)CO)C[C@H]2C)cc1	.	-2.5	.	.	-3.9	-7.3	.	.
Cc1cc(C(=O)O)c(C)n1C1CC1	7.5	1.3	0.2	.	15.9	-3.2	.	.
CN1C(=O)C(=Cc2ccccc2OS(=O)(=O)c2ccccc2)C(=O)N(C)C1=O	5.1	-4.8	2.0	.	45.4*	-3.3	76.1*	74.5*
N#CC(C#N)=NNc1ccc(-n2ccc(C(F)(F)F)n2)cc1	27.2	7.8	4.6	.	57.5*	-7.6	83.4*	70.8*
FC(F)(F)c1ccccc1CNCCc1c[nH]c2ccccc12	-2.6	3.5	1.6	.	-1.1	3.1	.	.
Cc1c(C=C2C(=O)N(C)C(=O)N(C)C2=O)c(=O)n(-c2ccccc2)n1C	7.2	-11.3	-1.2	-0.5	36.2*	-1.4	11.9	50.8*
C[C@]12CCC3C(CC[C@H]4C[C@@H](O)CC[C@]34C)C1=CC[C@@H]2O (some centres not stated)	.	-6.8	.	.	0.7	2.6	.	.
CP(C)(=O)CCC(=O)O	-1.1	-9.9	-0.6	-3.8	1.9	-7.4	.	.
Cc1c(NP(=S)(C(C)(C)C)C(C)(C)C)c(=O)n(-c2ccccc2)n1C	-0.5	0.6	0.5	-4.3	-0.9	-1.4	.	.
COc1ccc(N2C(=O)/C(=C/C=C/c3ccccc3[N+](=O)[O-])C(=O)NC2=S)cc1	.	.	9.6	21.3	.	.	.	.
Cc1ccccc1CN1Cc2cnnn2-c2ccccc2C1C#N (configuration not stated)	40.9	-2.3	.	.	73.9*	18.8	96.2*	96.4*
Cc1cc(C)c(S(=O)(=O)N2Cc3ccccc3-n3nncc3C2)c(C)c1	.	3.6	.	.	0.3	14.1	.	.
CCCCNC(C)Cc1ccccc1 (configuration not stated)	-2.1	-0.3	0.7	.	-9.0	2.6	.	.
CCc1nnc(NS(=O)(=O)c2ccc(N=Cc3c(O)n(-c4ccc(Cl)cc4)c(=O)[nH]c3=O)cc2)s1	-27.2	-4.8	-1.5	0.8	30.2*	-4.2	7.4	15.9*
CNS(=O)(=O)c1ccc(N=Cc2c(O)n(-c3ccc(C)cc3)c(=O)[nH]c2=O)cc1	-4.1	3.7	-1.5	.	27.6*	5.2	10.3	37.2*
CCC(=O)N1CC(=O)Nc2ccc(F)cc2C1c1ccc(F)cc1 (configuration not stated)	8.1	-2.6	1.5	.	11.2	3.2	.	.
SMILES	B2AR ag	TLR9-MyD88 block	NTR1 agonist	TLR4 MyD88 comp	ABHD5 PLIN5 PPI	NOD2-RIPK2 inh	ABHD5-PLIN5 conf	HNF4 counter
Cn1c(O)c(/C=N/c2ncccn2)c(=O)n(C)c1=O	15.0	1.3	0.0	-6.7	40.0*	-5.4	8.1	23.1*
Cc1ccc(N2C(=O)NC(=O)/C(=C/c3cnc(-c4ccccc4)nc3)C2=O)cc1C	1.2	-4.5	-0.3	-5.5	33.2*	-1.3	86.8*	73.4*
CC/C(=N\Nc1ccccc1)c1c(O)n(-c2ccccc2)c(=O)[nH]c1=O	11.2	0.2	-0.1	.	25.2*	6.2	16.4	19.4*
O=C1NC(=S)NC(=O)C1=Cc1cccn1-c1ccc(O)cc1	71.4*	-2.6	.	12.1	24.1*	-9.7	90.7*	94.7*
C=C1C(O)(c2ccccc2)C2CC[N+]1(C)CC2 (configuration not stated)	-7.2	-14.6	0.1	-5.0	0.7	2.1	.	.
COC(=O)C1=C(c2ccccc2)C[C@@H]2CC[C@H]1N2C(=O)N1CCCC1	-10.8	-3.0	0.2	.	-2.9	9.5	.	.
Cc1cccc(N2C(=O)NC(=O)/C(=C\c3cnc(-c4ccccc4)nc3)C2=O)c1	1.9	6.8	0.3	-4.1	14.3	-3.0	.	.
C=CCSc1nc2c(c(-c3ccsc3)c1C#N)CN(C)CC2	3.7	0.2	-0.7	.	9.4	-4.4	.	.
Cc1ccccc1C(=O)N1Cc2cnnn2-c2ccccc2C1C#N (configuration not stated)	-0.7	-17.7	.	.	9.0	-5.5	.	.
CCOc1ccc(-c2cc(C)[n+](CCc3ccc(OC)c(OC)c3)c(-c3ccc(OCC)cc3)c2)cc1	8.1	3.9	21.5	.	24.3*	-5.8	7.4	9.8
Cc1cccc(-n2c(O)c(C=Nc3ccc(Br)cn3)c(=O)[nH]c2=O)c1	-13.1	5.5	-1.0	-2.4	24.2*	4.9	6.8	28.1*
Cc1ccccc1-n1c(O)c(C(c2ccncc2)c2c(O)n(-c3ccccc3C)c(=O)[nH]c2=O)c(=O)[nH]c1=O	-6.8	-0.3	0.0	.	26.5*	-4.1	55.4*	65.5*
CN1C(=O)C(=Cc2ccc(OCC(=O)Nc3ccccc3)cc2)C(=O)N(C)C1=O	3.8	-0.1	0.1	.	50.1*	-0.2	12.0	27.5*
CC/C(=C(\c1ccccc1)c1ccc(OCCN(C)C)cc1)c1ccccc1	21.6	16.2	18.2	.	38.2*!	5.8	72.4*	25.8*
